Common to all, as to experiment: PBM binding z-score (relative to random genomic background probes); higher = stronger binding; sequences stand for … in GC…GCGATTGACAGCGTAGAATGAAGG
Assay [1] deals with RARb homodimer (NR concentration 270 nM). The method in brief:
(§1)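 Each nuclear receptor dimer, without ligand, was incubated for 1 h on custom Agilent 4×180K protein-binding microarrays. Binding was detected with antibodies against each partner (one per run), and scanned fluorescence was regression-normalized. The binding z-scores are referenced to random human genomic background probes.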

In assay [2] the test system is RARg:RXRa (NR concentration 270 nM, RXRa partner concentration 90 nM). A digest of the protocol: as §1
Assay [3] concerns RARg homodimer (NR concentration 270 nM). The method in brief: as §1
Assay [4] concerns RXRa DBDmut IVT, anti-RXR (DBD mutation: RXRa K156A/R161A, NR concentration 90 nM). The method in brief:
as §1

Assay [5] deals with RXRa homodimer (NR concentration 180 nM). The method in brief: as §1
The subject of assay [6] is THRa:RXRa (NR concentration 90 nM, RXRa partner concentration 90 nM). The method in brief: as §1
The subject of assay [7] is THRa homodimer (NR concentration 90 nM). A digest of the protocol: as §1
Assay [8] relates to VDR homodimer (NR concentration 270 nM). The method in brief: as §1

For the sequence CGTCCAAGGTCAAAGGACAGTGAAGAGATGACGG, the PBM binding z-score came to 4.02 in assay [1]; 5.79 in assay [2]; 6.52 in assay [3]; 3.52 in assay [4]; 5.67 in assay [5]; 3.76 in assay [6]. The PBM binding z-score in assay [7] turned out to be 1.95; in assay [8] it was 2.37.
In the case of GCTTACGGGTCACAGGTTATAGCATGAATAGAAT, the PBM binding z-score is 2.95 in assay [1]; 5.09 in assay [2]; 4.66 in assay [3]; 2.03 in assay [4]; 5.84 in assay [5]; 2.86 in assay [6]. Moreover, the PBM binding z-score in assay [7] was 0.315; in assay [8], 0.608.
For the sequence GCGACTGGAGCATCAGCAGGTTACCATAACTTAA, the PBM binding z-score was -0.0503 in assay [1]; -0.127 in assay [2]; -0.161 in assay [3]; -0.526 in assay [4]; 0.0977 in assay [5]; 0.179 in assay [6]. For the same sequence, the PBM binding z-score in assay [7] was -0.37; in assay [8], -0.639.
As to AGTCAAGGTTCATCTAGGTAACGTAAGATATGCT, the PBM binding z-score is 2.09 in assay [1]; 3.09 in assay [2]; 2.93 in assay [3]; 4.77 in assay [4]; 3.54 in assay [5]; 3 in assay [6]. The PBM binding z-score worked out at 0.474 in assay [7] and 5.03 in assay [8].
Take CAAACTAGGCCACCGGAAGGTCAAAGTCCGCATG: the PBM binding z-score in assay [1] turned out to be 4.21; in assay [2] it was 4.82; in assay [3], 4.07; in assay [4], 0.796; in assay [5], 4.1; in assay [6], 2.93. For the same sequence, the results for the PBM binding z-score in assay [7] and in assay [8] were 1.18 and 2.29, respectively.
For TTACCAAGGTGAAAGGACGTTGATGCACGCCTTG, the PBM binding z-score was 0.523 in assay [1]; 0.792 in assay [2]; 0.651 in assay [3]; -0.0859 in assay [4]; 0.819 in assay [5]; 1.36 in assay [6]. Further, the PBM binding z-score in assay [7] was 0.386; in assay [8], -0.00942.
Consider ACAGACAGGTGAGTGAAGGTAACTTAGCTGGACG, for which the PBM binding z-score in assay [1] is -0.0414; in assay [2], 0.357; in assay [3], 0.463; in assay [4] it was -0.514; in assay [5], 0.233; in assay [6], 1.46. The PBM binding z-score in assay [7] was -0.186; in assay [8] it was -0.226.

(Values after the supplement of paper PMC6555819.)
